In the antibiotic and cytotoxicity screens of Wong et al. (2023) one finds cytotoxicity call data, which are given here for 59 compounds.

Screen size: about 39,000 compounds; about 3,300 (8.5%) were called active. The full list was thinned out, with actives kept by preference.

The subject of this assay is HepG2. The assay can be described thus: cytotoxicity call (relative viability < 0.9). The settings on record: 10 µM.
For `COCC(=O)N[C@H]1C=C[C@@H](CC(=O)N2CCCCC2)O[C@@H]1CO`, the cytotoxicity call was “inactive”.
With `C[C@H](CO)N1C[C@H](C)[C@H](CN(C)Cc2ccc(-c3ccccc3)cc2)Oc2ccc(NC(=O)Nc3ccc(F)cc3)cc2C1=O` the entry was “inactive”; with `C[C@H]1CN([C@@H](C)CO)C(=O)c2cc(NC(=O)Nc3ccc(C(F)(F)F)cc3)ccc2O[C@@H]1CN(C)S(=O)(=O)c1ccc(F)cc1`, “inactive”; with `O=C(CCc1ccc(O)cc1)c1c(O)c([C@@H]2O[C@H](CO)[C@@H](O)[C@H](O)[C@H]2O)c(O)c([C@@H]2O[C@H](CO)[C@@H](O)[C@H](O)[C@H]2O)c1O`, “inactive”.
With `COc1ccc(C#Cc2cccc(-c3nc(C(=O)N4CCN(Cc5ccccc5)CC4)cc4c3[C@H](CCO)N(S(=O)C(C)(C)C)C4)c2)cc1OC` (some centres undefined) the entry was “inactive”; with `CCOC(=O)c1cccc(N)c1.CS(=O)(=O)O`, “inactive”; with `C[C@@H]1CN([C@H](C)CO)C(=O)c2cccc(N(C)C)c2O[C@@H]1CN(C)S(C)(=O)=O`, “inactive”.
With `NCCC1=CSC2=NCCN12` the entry was “inactive”.
As for `C[C@@H]1CN([C@H](C)CO)C(=O)c2cccc(NC(=O)Nc3ccc(C(F)(F)F)cc3)c2O[C@@H]1CN(C)C(=O)Nc1ccc(C(F)(F)F)cc1`, the cytotoxicity call is “inactive”.
Turning to `Cc1ccc(S(=O)(=O)Nc2ccc3c(c2)C(=O)N([C@H](C)CO)C[C@@H](C)[C@H](CN(C)C(=O)Cc2ccccc2)OCCCC[C@@H](C)O3)cc1`, the cytotoxicity call is “inactive”.
Take `C[C@@H]1CN([C@@H](C)CO)S(=O)(=O)c2ccc(C#Cc3ccccc3)cc2O[C@H]1CN(C)C(=O)CN(C)C`: the cytotoxicity call was “inactive”.
For the compound `Cc1ccc(S(=O)(=O)Nc2ccc3c(c2)C(=O)N([C@H](C)CO)C[C@H](C)[C@H](CN(C)Cc2ccc4c(c2)OCO4)OCCCC[C@@H](C)O3)cc1`, the cytotoxicity call was “inactive”.
With `O=C(O)CCC(=O)N1CC(=O)Nc2ccccc21` the entry was “inactive”; with `NCc1ccc(-c2ccc(Br)cc2)cc1`, “inactive”.
Regarding `C[C@@H]1CN([C@@H](C)CO)C(=O)c2cc(NC(=O)Nc3ccccc3)ccc2O[C@@H](C)CCCCO[C@@H]1CN(C)Cc1ccc2c(c1)OCO2`, the cytotoxicity call was “active”.
On to `CC1(N)CCN(c2cccnc2NC(=O)c2nc(-c3ncccc3C(F)(F)F)cnc2N)CC1`, for which the cytotoxicity call was “inactive”.
Take `NCc1ccncc1`: the cytotoxicity call was “inactive”.
With `C[C@H]1CN([C@@H](C)CO)C(=O)Cc2cc(NC(=O)C3CC3)ccc2O[C@@H]1CN(C)Cc1ccc2c(c1)OCO2` the entry was “inactive”; with `C=CC(=O)Nc1cccc([C@@H](CCc2ccc(OC)c(OC)c2)OC(=O)[C@@H]2CCCCN2C(=O)C(=O)C(C)(C)CC)c1`, “inactive”; with `C[C@H](CO)N1C[C@H](C)[C@@H](CN(C)Cc2ccc(-c3ccccc3)cc2)Oc2ccc(NC(=O)Nc3ccc4c(c3)OCO4)cc2C1=O`, “inactive”.
`C[C@H]1CN([C@@H](C)CO)C(=O)Cc2cc(NS(=O)(=O)c3ccccc3)ccc2O[C@@H]1CN(C)S(=O)(=O)c1cn(C)cn1`: the cytotoxicity call was “inactive”.
With `Cc1noc(C)c1S(=O)(=O)Nc1cccc2c1O[C@H](CN(C)S(=O)(=O)c1ccc(Cl)cc1)[C@H](C)CN([C@H](C)CO)C2=O` the entry was “inactive”.
With `CC(=O)N(C)C[C@H]1Oc2ncc(C#C[C@@H](C)O)cc2C(=O)N([C@@H](C)CO)C[C@H]1C` the entry was “inactive”; with `CCCN(C)C[C@@H]1OCCCC[C@@H](C)Oc2ccc(NC(=O)Nc3ccc(F)cc3)cc2C(=O)N([C@H](C)CO)C[C@@H]1C`, “inactive”.
With `C[C@@H]1CN([C@H](C)CO)C(=O)c2cc(C#CCc3ccccc3)cnc2O[C@@H]1CN(C)C(=O)C1CCOCC1` the entry was “inactive”.
Turning to `Cc1ccc(S(=O)(=O)Nc2ccc3c(c2)CC(=O)N([C@H](C)CO)C[C@@H](C)[C@H](CN(C)Cc2ccc(-c4ccccc4)cc2)O3)cc1`, the cytotoxicity call is “active”.
Take `CCOC(=O)COc1ccc2c(=O)cc(-c3ccccc3)oc2c1`: the cytotoxicity call was “active”.
Regarding `C[C@@H]1CN([C@@H](C)CO)C(=O)c2cc(NC(=O)NC3CCCCC3)ccc2O[C@@H](C)CCCCO[C@@H]1CN(C)Cc1ccncc1`, the cytotoxicity call is “inactive”.
Regarding `Cl.Cl.N=C(NCCCCCCNC(=N)NC(=N)Nc1ccc(Cl)cc1)NC(=N)Nc1ccc(Cl)cc1`, the cytotoxicity call was “active”.
In the case of `CC(Cc1ccc(O)c(O)c1)(NN)C(=O)O` (centres undefined), the cytotoxicity call was “active”.
With `COc1ccc2c3c(n(c2c1)C)[C@H](CO)N(C[C@]13CCN(CC1)C(=O)CC1CC1)C(=O)CN1CCOCC1` the entry was “inactive”.
Regarding `C[C@@H]1CCCCO[C@@H](CN(C)CC2CCCCC2)[C@@H](C)CN([C@H](C)CO)C(=O)c2cc(NS(=O)(=O)c3ccc(Cl)cc3)ccc2O1`, the cytotoxicity call is “inactive”.
With `C[C@@H]1CCCCO[C@@H](CN(C)C(=O)Cc2ccccc2)[C@H](C)CN([C@H](C)CO)C(=O)c2cc(NC(=O)Nc3ccccc3)ccc2O1` the entry was “inactive”; with `O=C(/C=C/c1ccc(CNc2ccc([C@H]3O[C@@H](CSc4ccncc4)C[C@H](c4ccccc4)O3)cc2)cc1)NO`, “active”.
With `Cc1ccc(S(=O)(=O)Nc2ccc3c(c2)C(=O)N([C@@H](C)CO)C[C@@H](C)[C@@H](CN(C)Cc2ccc(-c4ccccc4)cc2)O3)cc1` the entry was “active”; with `O=C(C[C@@H]1C=C[C@H](NS(=O)(=O)c2ccccc2F)[C@@H](CO)O1)NCCCN1CCOCC1`, “inactive”.
Regarding `C[C@@H]1CCCCO[C@@H](CN(C)CC2CCCCC2)[C@H](C)CN([C@H](C)CO)C(=O)c2cc(NS(=O)(=O)c3cccs3)ccc2O1`, the cytotoxicity call is “inactive”.
With `COCC#Cc1ccc2c(c1)O[C@H](CN(C)S(=O)(=O)c1cccc(F)c1)[C@@H](C)CN([C@H](C)CO)S2(=O)=O` the entry was “inactive”; with `C[C@H](CO)N1C[C@H](C)[C@H](CN(C)C(=O)Nc2cccc3ccccc23)Oc2c(NC(=O)Nc3ccc(F)cc3)cccc2C1=O`, “inactive”.
Consider `C[C@@H]1CN([C@H](C)CO)C(=O)c2cc(NC(=O)Nc3ccc(F)cc3)ccc2O[C@@H]1CN(C)Cc1ccc(-c2ccccc2)cc1`, for which the cytotoxicity call was “active”.
With `COc1ccc(S(=O)(=O)Nc2ccc3c(c2)C(=O)N([C@H](C)CO)C[C@@H](C)[C@@H](CN(C)S(=O)(=O)c2cccs2)O3)cc1` the entry was “inactive”; with `C[C@@H]1CN([C@H](C)CO)C(=O)Cc2cc(NC(=O)Nc3cccc4ccccc34)ccc2O[C@@H]1CN(C)Cc1ccncc1`, “active”.
With `COc1ccccc1OC[C@@H](O)CO` the entry was “inactive”; with `CN(C)CC[C@H](CSc1ccccc1)Nc1ccc(S(=O)(=O)NC(=O)c2ccc(N3CCN(Cc4ccccc4-c4ccc(Cl)cc4)CC3)cc2)cc1[N+](=O)[O-]`, “inactive”.
With `CCCN(C)C[C@H]1OCCCC[C@@H](C)Oc2ccc(NC(=O)NC3CCCCC3)cc2C(=O)N([C@@H](C)CO)C[C@H]1C` the entry was “inactive”; with `C[C@H]1CCCCO[C@@H](CN(C)Cc2ccccc2)[C@@H](C)CN([C@@H](C)CO)C(=O)c2cc(NC(=O)Nc3ccc(C(F)(F)F)cc3)ccc2O1`, “active”; with `COc1ccc(NC(=O)N(C)C[C@@H]2OCCCC[C@@H](C)Oc3ccc(NS(=O)(=O)c4ccc(C)cc4)cc3C(=O)N([C@H](C)CO)C[C@@H]2C)cc1`, “inactive”.
On to `Cn1ccnc1C(=O)NCc1cnc2n1CCNCC2`, for which the cytotoxicity call is “inactive”.
As to `C[C@@H]1CN([C@H](C)CO)C(=O)c2cccc(NC(=O)c3ccncc3)c2O[C@H]1CN(C)S(=O)(=O)c1cccs1`, the cytotoxicity call was “inactive”.
With `COc1ccc(S(=O)(=O)N(C)C[C@@H]2Oc3c(NC(=O)Nc4cccc5ccccc45)cccc3C(=O)N([C@H](C)CO)C[C@@H]2C)cc1` the entry was “inactive”; with `O=C(C[C@H]1CC[C@@H]2[C@H](COC[C@@H](O)CN2S(=O)(=O)c2ccc(Oc3ccccc3)cc2)O1)NCCN1CCCCC1`, “inactive”; with `COc1ccc(NC(=O)Nc2ccc3c(c2)C(=O)N([C@H](C)CO)C[C@H](C)[C@H](CN(C)S(=O)(=O)c2ccc(C)cc2)OCCCC[C@@H](C)O3)cc1`, “inactive”.
Consider `C[C@@H]1CCCCO[C@H](CN(C)S(=O)(=O)c2ccc(Cl)cc2)[C@@H](C)CN([C@H](C)CO)C(=O)c2cc(NC(=O)c3ccccc3)ccc2O1`, for which the cytotoxicity call is “inactive”.
With `CC(C)NC(=O)Nc1ccc2c(c1)C(=O)N([C@H](C)CO)C[C@@H](C)[C@H](CN(C)S(=O)(=O)c1cn(C)cn1)O2` the entry was “inactive”; with `C[C@H]1CN([C@@H](C)CO)C(=O)c2ccccc2-c2ccccc2CO[C@H]1CN(C)C(=O)Nc1ccc(F)cc1`, “inactive”; with `C[C@@H]1CN([C@@H](C)CO)C(=O)Cc2cc(NC(=O)C3CC3)ccc2O[C@@H]1CN(C)S(=O)(=O)c1ccccc1`, “inactive”.
With `COc1ccc(CNCC(=O)O)cc1` the entry was “inactive”; with `Cc1noc(C)c1S(=O)(=O)Nc1ccc2c(c1)CC(=O)N([C@H](C)CO)C[C@@H](C)[C@@H](CN(C)Cc1ccc3c(c1)OCO3)O2`, “active”; with `C[C@H](CO)N1C[C@H](C)[C@@H](CN(C)CC2CCCCC2)Oc2c(NC(=O)Cn3cnnn3)cccc2C1=O`, “inactive”.
